According to PubChem BioAssay (NCI):
This is part of a sample that, as a whole, favours compounds with a hit. Of some 83,000 tested, about 20% had one in any assay.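 Activity criterion: percent growth below 10, measured after cells in 96-well plates were exposed to a single compound concentration for 48 hours.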 A number with no mark means an inactive call. The source made the active and inactive calls.

How the values were obtained:
Assay in all cases: NCI-60 one-dose screen, 48 h (100 = growth as untreated, 0 = no growth, -100 = all killed)
Settings in all cases: 10 µM unless noted
NCI-H23 lung = test system: NCI-H23 lung
NCI-H226 lung = test system: NCI-H226 lung
NCI-H322M lung = test system: NCI-H322M lung
HOP-62 NSCLC = test system: HOP-62 NSCLC
NCI-H460 lung = test system: NCI-H460 lung
HOP-92 NSCLC = test system: HOP-92 NSCLC
NCI-H522 lung = test system: NCI-H522 lung
A549/ATCC NSCLC = test system: A549/ATCC NSCLC
786-0 renal = test system: 786-0 renal
COLO 205 colon = test system: COLO 205 colon
DU-145 prostate = test system: DU-145 prostate
K-562 leukemia = test system: K-562 leukemia
MALME-3M melanoma = test system: MALME-3M melanoma
MDA-MB-231 breast = test system: MDA-MB-231 breast
RXF 393 renal = test system: RXF 393 renal
SF-268 CNS = test system: SF-268 CNS
SF-295 CNS = test system: SF-295 CNS
SF-539 CNS = test system: SF-539 CNS
UACC-257 melanoma = test system: UACC-257 melanoma
M14 melanoma = test system: M14 melanoma

| Compound | growth (NCI-H23 lung) | growth (NCI-H226 lung) | growth (NCI-H322M lung) | growth (HOP-62 NSCLC) | growth (NCI-H460 lung) | growth (HOP-92 NSCLC) | growth (NCI-H522 lung) | growth (A549/ATCC NSCLC) | growth (786-0 renal) | growth (COLO 205 colon) | growth (DU-145 prostate) | growth (K-562 leukemia) | growth (MALME-3M melanoma) | growth (MDA-MB-231 breast) | growth (RXF 393 renal) | growth (SF-268 CNS) | growth (SF-295 CNS) | growth (SF-539 CNS) | growth (UACC-257 melanoma) | growth (M14 melanoma) |
| --- | --- | --- | --- | --- | --- | --- | --- | --- | --- | --- | --- | --- | --- | --- | --- | --- | --- | --- | --- | --- |
| Fc1cccc(NCOOC2(OOCNc3cccc(F)c3)CCCCC2)c1 | 81.9% | 112% | 98.6% | 90.6% | 104% | 87.3% | 74.9% | 89.6% | 85% | 118% | 98.6% | 41.3% | 101% | 103% | 108% | 93% | 94.3% | 91.2% | 88.7% | 91.6% |
| c1ccc(CSC(c2ccccc2)c2ccccc2)cc1 | 101% | 111% | 119% | 116% | 105% | 76.2% | 97.6% | 103% | 91.3% | 101% | 121% | 105% | 110% | 119% | 119% | 112% | 114% | 105% | 105% | 99.1% |
| ClCCN(CCCl)c1ccc(OCc2ccccc2)cc1 | 58.7% | 84.6% | 102% | 54.8% | 20.3% | 57.3% | 75.1% | 45.7% | 19% | 75.9% | 26.3% | 73.3% | 90.9% | 106% | 82.1% | 36% | 10.3% | 8.54% (active) | 74.2% | 41.9% |
| CC1=C([Te]c2ccc(O)cc2)C(=O)c2ccccc2C1=O | -19.6% (active) | -35.4% (active) | 22.3% | -25.2% (active) | -27.6% (active) | -56.5% (active) | 0.775% (active) | 6.97% (active) | -1.41% (active) | -88.5% (active) | 7.43% (active) | -36.6% (active) | 5.22% (active) | 3.12% (active) | -0.398% (active) | 13.8% | -37.4% (active) | -19.1% (active) | 11.7% | -24.2% (active) |
| CC(C)[C@@H]1NC(=O)[C@]2(C)CSC(=N2)c2csc(n2)CNC(=O)C[C@@H](/C=C/CCS)OC1=O | 8.6% (active) | 0.257% (active) | 7.74% (active) | -1.73% (active) | 8.13% (active) | -21.5% (active) | -25.2% (active) | -15.1% (active) | 10.2% | -78.3% (active) | 8.24% (active) | 8.34% (active) | 21.4% | 12% | -57.7% (active) | 11.3% | 6.21% (active) | 21% | -42.5% (active) | 10.1% |
| CC(C)[C@]12O[C@H]1[C@@H]1O[C@]13[C@]1(O[C@H]1C[C@H]1c4c(C(=O)c5ccccc5)oc(OC(=O)c5ccccc5)c4CC[C@@]13C)[C@@H]2O | -14.9% (active) | -12.8% (active) | 9.46% (active) | -0.399% (active) | 9.07% (active) | -9.38% (active) | -39.6% (active) | 1.72% (active) | 1.31% (active) | -57% (active) | 0.787% (active) | -12.5% (active) | -59.1% (active) | 34.3% | -81.1% (active) | -20.7% (active) | 8.47% (active) | -40.6% (active) | -25.5% (active) | -73.7% (active) |
| CN(CCCCN(C)CCOS(C)(=O)=O)CCOS(C)(=O)=O | 84% | 75% | 105% | 84.7% | 35.2% | 86.3% | 81.3% | 78.9% | 100% | 74.2% | 96.7% | 93.3% | 86.9% | 79.7% | 90.1% | 66.4% | 109% | 47.2% | 82.3% | 76.4% |
| CCOC(=O)[C@@H](C)C[C@H](Cc1ccccc1)NC(=O)c1nc([C@@H](C[C@H](C(C)C)N(C)C(=O)[C@@H](NC(=O)[C@H]2CCCCN2C)C(C)C)OC(C)=O)sc1CCOCc1ccccc1 | 14.7% | -80.6% (active) | 11.9% | -42.7% (active) | -54.8% (active) | -16.5% (active) | -49.2% (active) | -31.1% (active) | -38.6% (active) | -70.9% (active) | -27.3% (active) | -31.4% (active) | -77.4% (active) | -49.8% (active) | -14.2% (active) | -38% (active) | -33.6% (active) | -69.2% (active) | -7.85% (active) | -57.1% (active) |
| CCCC(C)C1(CC)C(=O)NC(=O)N(C)C1=O (stereo not given) | 100% | 85.5% | 100% | 85.1% | 106% | 92% | 80.7% | 79.1% | 94.3% | 99.6% | 107% | 102% | 90.1% | 107% | 119% | 100% | 102% | 96.4% | 83.6% | 101% |
| O=C(N/N=C/c1ccc(N(CCCl)CCCl)cc1)c1cccc2ccccc12 | 85.7% | 74.3% | 102% | 59.5% | 47% | 55.5% | 47.9% | 58.4% | 74.2% | 86.3% | 85.3% | 38.9% | 84.8% | 86.9% | 93.3% | 77.4% | 78.7% | 78.6% | 79.1% | 51.7% |
| Nc1c(F)cc(-c2nc3cc(F)ccc3[se]2)cc1F | 49.4% | -11.3% (active) | 70.8% | 58.9% | 14.5% | 74.8% | 84.8% | 46.5% | 104% | 13.4% | 99.8% | 85.8% | 101% | 54.6% | 105% | 91.4% | 87.8% | 96.3% | 101% | 90% |
| COc1ccc(C2=N[C@@H](Cc3ccccc3)C(=O)Nc3ccsc32)cc1 | 53.7% | 76.3% | 89.8% | 66% | 51.7% | 61.4% | -13.4% (active) | 43.2% | 66.6% | 35.6% | 71.3% | 16.2% | 48.6% | 55.9% | 34.3% | 55.1% | 37% | 44.9% | 44% | 20.7% |
| COc1ccc2nc(NC(=O)COc3cc(/C=C\c4cc(OC)c(OC)c(OC)c4)ccc3OC)sc2c1 | 32.1% | 40.1% | 25.3% | 45% | 4.25% (active) | 50.9% | -19.7% (active) | 25.7% | 61% | 26% | 0.406% (active) | 15.6% | 14.1% | 22.7% | -19.9% (active) | 42.3% | -2.09% (active) | -7.12% (active) | 59.5% | 22.9% |
| CC(=O)OC[C@]1(C)C=C2C(=O)[C@](C)(O)C3(CC3)C(C)=C2[C@H]1O | -35.5% (active) | -15% (active) | -23.1% (active) | -29.4% (active) | -37.4% (active) | -25.8% (active) | -52.5% (active) | -21.4% (active) | -46.2% (active) | -33.5% (active) | -19.4% (active) | 27.2% | -78.8% (active) | -28.1% (active) | -79.4% (active) | -8.2% (active) | -19.3% (active) | -68.9% (active) | -28.9% (active) | -66.9% (active) |
| CC(=O)O[C@H]1CC[C@@]2(C)C(=CC[C@H]3[C@@H]4C[C@@H](N5CC5)[C@H](C(C)=O)[C@@]4(C)CC[C@@H]32)C1 | 98.5% | 92.2% | 110% | 83.4% | 93.2% | 80.7% | 88.7% | 100% | 101% | 99.2% | 105% | 72.4% | 98.1% | 91.4% | 103% | 93.2% | 97.5% | 88.8% | 112% | 95.6% |
